# Columns and labels:
# Assay in all cases: PBM binding z-score (relative to random genomic background probes); higher = stronger binding; sequences stand for … in GC…GCGATTGACAGCGTAGAATGAAGG
# [1] = system: PPARg:RXRa DBDmut IVT, anti-RXR (DBD mutation: RXRa K156A/R161A, NR concentration 270 nM, RXRa partner concentration 90 nM)
# Procedure, shortened: (§1)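 For binding z-scores, the reference was random background probes on custom Agilent 4×180K protein-binding microarrays. These arrays were incubated 1 h with ligand-free nuclear receptor dimers in PBS pH 7.4, 2% milk, 0.02% Triton X-100, 1 mM DTT, 0.2 mg/mL BSA and 0.4 mg/ml salmon testes DNA. Fluorescence was scanned after antibody detection of each partner (one per run) and regression-normalized.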
# [2] = system: PPARg:RXRa IVT, anti-PPARg (NR concentration 270 nM, RXRa partner concentration 90 nM)
# Procedure, shortened: as §1
# [3] = system: PPARg DBDmut:RXRa IVT, anti-PPARg (DBD mutation: PPARg1 K132A/R137A, NR concentration 270 nM, RXRa partner concentration 90 nM)
# Procedure, shortened: as §1
# [4] = system: PPARg DBDmut IVT, anti-PPARg (DBD mutation: PPARg1 K132A/R137A, NR concentration 270 nM)
# Procedure, shortened: as §1
# [5] = system: PPARg homodimer (NR concentration 180 nM)
# Procedure, shortened: as §1
# [6] = system: PXR:RXRa (NR concentration 270 nM, RXRa partner concentration 90 nM)
# Procedure, shortened: as §1
# [7] = system: PXR homodimer (NR concentration 270 nM)
# Procedure, shortened: as §1
# [8] = system: RARa:RXR (NR concentration 270 nM, RXRa partner concentration 90 nM)
# Procedure, shortened: as §1
# [9] = system: RARa homodimer (NR concentration 270 nM)
# Procedure, shortened: as §1
# [10] = system: RARb:RXRa (NR concentration 270 nM, RXRa partner concentration 90 nM)
# Procedure, shortened: as §1
# [11] = system: RARb homodimer (NR concentration 270 nM)
# Procedure, shortened: as §1
# [12] = system: RARg:RXRa (NR concentration 270 nM, RXRa partner concentration 90 nM)
# Procedure, shortened: as §1
# [13] = system: RARg homodimer (NR concentration 270 nM)
# Procedure, shortened: as §1
# [14] = system: RXRa DBDmut IVT, anti-RXR (DBD mutation: RXRa K156A/R161A, NR concentration 90 nM)
# Procedure, shortened: as §1
# [15] = system: RXRa homodimer (NR concentration 180 nM)
# Procedure, shortened: as §1
# [16] = system: THRa:RXRa (NR concentration 90 nM, RXRa partner concentration 90 nM)
# Procedure, shortened: as §1
# [17] = system: THRa homodimer (NR concentration 90 nM)
# Procedure, shortened: as §1
# [18] = system: VDR homodimer (NR concentration 270 nM)
# Procedure, shortened: as §1
Sequence,PBM binding z-score [1],PBM binding z-score [2],PBM binding z-score [3],PBM binding z-score [4],PBM binding z-score [5],PBM binding z-score [6],PBM binding z-score [7],PBM binding z-score [8],PBM binding z-score [9],PBM binding z-score [10],PBM binding z-score [11],PBM binding z-score [12],PBM binding z-score [13],PBM binding z-score [14],PBM binding z-score [15],PBM binding z-score [16],PBM binding z-score [17],PBM binding z-score [18]
ACTATTAGTTGACTCAGGGCAACCGATACGACGC,0.402,0.739,1.01,1.08,0.52,0.329,0.569,0.544,0.791,0.893,0.937,0.721,0.905,0.661,0.488,1.5,0.878,0.644
CTATCAAGGTGAACAAGGTCGTTGATTACTATTC,3.58,3.69,0.759,0.594,0.866,2.7,2.19,2.38,0.109,2.22,1.7,1.76,1.54,1.5,1.7,3.12,1.85,2.72
AGAACGAGGGCACGCAGAGTTGATAGCAGAGTAG,4.1,4.09,0.653,0.16,0.313,1.55,0.0867,1.22,-0.379,2.92,1.68,2.85,2.58,2.14,1.73,1.94,0.33,1.86
GCAGACAGGTGAAACGCATGTAACTCAGGGTGGC,0.516,0.404,-1.74,-0.927,-0.716,-0.307,-0.659,-0.0582,-0.606,0.532,-0.102,0.258,0.151,-0.443,0.749,0.0674,-0.704,-0.736
TAGCCTAGGTCATCGGCCAGTATACCACGCGAAC,1.44,2.98,1.05,0.00127,1.6,1.62,-0.365,2.58,-0.512,3.75,2.9,4.27,4.72,1.02,3.08,2.76,1.11,0.802
AGTCAAAGATCACTAGGTAACGTAAGATTCAGCT,1.14,2.97,0.137,0.156,0.697,-0.103,0.0772,0.125,0.459,0.233,-0.307,0.422,0.489,-0.0538,0.356,0.378,-0.116,-0.051
CATACAGGGTCAGCTAGACCAGAGTAGGGACGGC,1.02,2.59,1.26,0.0987,1.43,2.03,-0.458,3.16,0.685,4.07,2.81,4.53,4.93,1.59,4.3,2.83,0.733,0.573
TCTGCTAGGTCAGTTGTTCAGCTAACGAGCTGCC,2.38,2.46,-0.0117,0.257,-0.0463,0.0123,-1.04,0.419,-1.19,3.15,2.19,2.19,3.35,0.434,0.641,1.25,0.158,-0.531
CGTCAAAGTTCAAGGTACCGTAACAGAAAGCAGC,0.47,1.61,0.0848,0.822,2.35,3.99,2.46,3.45,0.789,5.08,3.94,5.07,6.14,4.56,4.33,2.06,0.154,3.09
TAGCCTAGGTCATGGGACAGTATACCACGCGAAC,1.93,3.38,0.841,0.664,2.06,1.99,-0.252,2.89,0.415,3.88,3.25,4.44,4.59,0.981,3.62,3.35,1.62,0.784
TTACCCAGGTGAAAGGTCGTTGATGCACGCCTTG,3.16,5.28,1.04,0.584,2.1,3.69,0.742,4.9,-0.211,2.46,2.56,3.48,1.53,0.677,4.51,3.2,1.26,1.66
CTCGAAAGGTCGGTGGAGGTGAGTATACGGATAA,0.0934,0.827,1.01,-0.175,1.03,2.39,-0.0117,2.63,0.0288,2.89,2.57,2.73,2.83,0.607,2.32,4.27,0.235,0.546
GCTGCTAGGTCAACCGATGGTCAGCTAAAGCTCG,4.93,4.21,-0.16,-0.394,1.63,1.43,-0.956,2.99,-0.609,4.22,3.51,5.42,5.15,1.31,3.11,2.71,0.689,-0.333
CGTCCAACGTCAAAGGTCAGTGAAGAGATGACGG,-0.294,1.63,-0.376,-0.0246,3.55,3.58,0.376,5.04,1.79,4.24,4.22,4.66,5.08,0.458,5.09,2.5,0.106,0.685
GTACCAAGGTGGATAGGTCGTTGATGAGTAGGCG,-0.637,-0.0801,-1.52,-1.37,0.672,-0.207,0.137,-0.144,0.114,0.368,0.625,0.328,0.275,-0.726,0.461,-0.0275,-0.612,-0.371

# — the supplement of paper PMC6555819
